Drawing on PubChem BioAssay (NCI), this text covers growth for 14 molecules.

Experiment in all cases: NCI-60 one-dose screen, 48 h (100 = growth as untreated, 0 = no growth, -100 = all killed)
What all share (conditions): 10 µM

The test system of assay [1] is OVCAR-8 ovarian.
In assay [2] the test system is OVCAR-5 ovarian.
In assay [3] the test system is OVCAR-4 ovarian.
Assay [4] concerns SK-OV-3 ovarian.
The subject of assay [5] is IGROV1 ovarian.
In assay [6] the test system is OVCAR-3 ovarian.
In assay [7] the test system is HS 578T breast.
The test system of assay [8] is NCI/ADR-RES ovarian.
In assay [9] the test system is T-47D breast.

Compounds without any hit were thinned out: in the full panel of roughly 83,000, 20% have a hit.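 Activity criterion: percent growth below 10, measured after cells in 96-well plates were exposed to a single compound concentration for 48 hours.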 Values without a mark were called inactive. Activity calls are given as the source filed them.

In the case of `COc1ccc(/C=C2/CN(C(=O)c3ccccc3F)C/C(=C\c3ccc(OC)cc3)C2=O)cc1`, the growth in [1] was 19%; in [2], 106%; in assay [3], 61.3%; in [4] it was 76.7%; in assay [5] it was 30.6%; in assay [6], 26.9%. The growth in assay [7] is 38.9%; in assay [8] it was 50.4%; in assay [9] it was 62.7%.

As to `CN(C)CCN=c1nc2c(c(N)n1-c1ccccc1)c(=S)n(-c1ccccc1)c(=S)n2-c1ccccc1`, the growth is 33.6% in [1]; 63.1% in [2]; 41.7% in [3]; 76.3% in [4]; 36.3% in assay [5]; -48.7% (active) in assay [6]. Moreover, the growth in assay [7] was 12.3%; in assay [8] it was 58.7%; in assay [9] it was -19.4% (active).

Consider `CCCCC(CCCCCC(CCCC)NCc1ccc2c(c1)OCO2)NCc1ccc2c(c1)OCO2` (stereo unspecified), for which the growth in assay [1] is -83.2% (active); in [2], -100% (active); in [3] it was -98.9% (active); in assay [4] it was -100% (active); in assay [5], -100% (active); in assay [6] it was -100% (active). For the same molecule, the growth in [7] is -67.7% (active); in assay [8] it was -99% (active); in [9], -76.6% (active).

For the molecule `O=[N+]([O-])c1ccc(N/N=C/c2cccc3ccccc23)nc1`, the growth is 104% in assay [1]; 96.7% in assay [2]; 90.4% in assay [3]; 105% in assay [4]; 89.8% in assay [5]; 122% in [6]. Also, the growth in [7] was 108%; in assay [8], 107%; in [9] it was 75.4%.

For the molecule `O=c1c2ccccc2nc(SCCN2CCCCC2)n1CCc1ccccc1`, the growth in assay [1] is 95.9%; in assay [2], 88.7%; in assay [3], 86.7%; in assay [4], 92.6%; in [5], 78.7%; in assay [6], 94.1%. The results for the growth in assay [7], in assay [8] and in [9] were 93.9%, 87.6% and 65.5%, respectively.

For `C/C(N)=C(\C#N)C(=O)c1ccccc1`, the growth in assay [1] was 103%; in assay [2], 97.9%; in assay [3], 104%; in assay [4], 99.5%; in [5], 101%; in [6], 112%. The growth in assay [7] was 111%; in [8], 105%; in [9], 94.1%.

As to `CCN(CC)CCCC(C)Nc1ccc2ccc(Cl)cc2n1` (stereo unspecified), the growth in assay [1] is 94.4%; in assay [2] it was 102%; in [3], 116%; in [4], 104%; in assay [5], 101%; in assay [6] it was 97.8%. In addition, the growth in assay [7] is 90.8%; in assay [8], 98%; in assay [9], 93.1%.

As for `Cc1cs/c(=N\NC(=O)c2cc(-c3cc4ccccc4o3)nn2-c2ccccc2)n1-c1ccccc1`, the growth is 90.8% in [1]; 107% in assay [2]; 82.1% in assay [3]; 91.2% in assay [4]; 2.32% (active) in assay [5]; 67% in [6]. Moreover, the growth in [7] is 49.7%; in assay [8], 87.1%; in assay [9] it was 69.6%.

As to `N#Cc1cc(-c2cc3ccccc3o2)oc1N`, the growth in assay [1] is 4.89% (active); in assay [2] it was 20.9%; in assay [3], 20.5%; in assay [4], 17.3%; in assay [5] it was 7.67% (active); in [6], -7.74% (active). Besides, the growth in assay [7] was -37.9% (active); in [8], 11.1%; in [9], 27.9%.

As to `COc1cc(-c2cc(/C=C3\C(=O)Nc4ccc(Cl)cc43)[nH]n2)cc(OC)c1OC`, the growth in assay [1] is 7.57% (active); in [2], 68.4%; in assay [3], 17%; in assay [4] it was 82.5%; in assay [5], -10.2% (active); in [6] it was 34.2%. Further, the growth in assay [7] was 6.98% (active); in [8], 11.4%; in assay [9] it was 24.8%.

For `CC1(O)CCC2CC3OC3(C)CCC3OC3(C)CCC1C2(C)C` (stereo unspecified), the growth in [1] was 83%; in [2], 109%; in assay [3] it was 109%; in [4] it was 104%; in assay [5], 89.5%; in assay [6] it was 69.4%. In addition, the figures for the growth in [7], in [8] and in assay [9] were 89.4%, 109% and 104%, respectively.

Regarding `Nc1c(C(=O)Nc2cccc(F)c2)sc2nc3c(cc12)C(=O)CCC3`, the growth in assay [1] was 63.9%; in [2], 38.2%; in [3], 57.8%; in [4], 25.6%; in assay [5] it was 44.1%; in assay [6] it was -3.4% (active). Also, the values for the growth in assay [7], in assay [8] and in [9] were 29.3%, 13.3% and 42.6%, respectively.

In the case of `COc1ccc(-n2c(SCc3cc(OC)c(OC)c(OC)c3)nc3ccc(C)cc3c2=O)cc1`, the growth in [1] was 84.2%; in [2], 80.6%; in assay [3] it was 67.2%; in assay [4], 73.8%; in assay [5], 62%; in [6], 59.9%. Moreover, the figures for the growth in assay [7], in assay [8] and in [9] were 77.7%, 45.8% and 67.8%, respectively.

Regarding `COc1ccc2c(c1)sc1nc(-c3ccccc3)c(-c3cccnc3)n12`, the growth was 104% in assay [1]; 110% in assay [2]; 88.1% in assay [3]; 108% in assay [4]; 94.7% in assay [5]; 113% in assay [6]. Further, the results for the growth in assay [7], in assay [8] and in assay [9] were 99.7%, 96.4% and 93.3%, respectively.
